Inconclusive results are not listed. Calls of active or inactive are those of the source.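 The calls were made as follows, unless noted: active = inhibition above 54%, about 3 SD of non-fluorescent compounds; inactive = the rest.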
Legend:
[1] = yeast TOR pathway RPL19A-GFP modulators, primary screen, cell-based, S. cerevisiae, multiplex flow cytometry (AID 1862; in the data active = percent of DMSO control GFP below about 86%;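 also: lower values mimic rapamycin by blocking the RPL19A rise seen in DMSO cells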); conditions: S. cerevisiae RPL19A-GFP strain, flow cytometry fluorescence, 3 h; at 10 µM; stronger effect = lower value
[2] = modulators of MEP2-GFP levels in yeast, primary screen, S. cerevisiae, multiplex flow cytometry (AID 1867;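 active = GFP response, as percent of the DMSO control, above the screen-wide mean plus 3 SD, about 139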;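 also: median GFP channel fluorescence of barcode-gated MEP2-GFP cells measured by flow cytometry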); conditions: S. cerevisiae MEP2-GFP strain, 3 h, at 10 µM, stronger effect = higher value, 100% means same as DMSO wells
[3] = modulators of CIT2-GFP expression in yeast, primary screen, S. cerevisiae, GFP fusion, multiplex flow cytometry (AID 1870;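 active = percent response above a set limit, the screen-wide mean plus 3 SD, cut at about 130% in these data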;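 also: barcoded CIT2-GFP strain pooled with four other GFP strains with rapamycin as positive control; median GFP fluorescence per well over plate mean of DMSO wells so 100% = DMSO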); conditions: 3 h, at 10 µM, stronger effect = higher value
[4] = modulators of LAP4-GFP expression in yeast, primary screen, S. cerevisiae, multiplex flow cytometry (AID 1873;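 active = GFP signal, as percent of the solvent control, above the screen mean plus 3 SD, about 149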); conditions: 3 h, at 10 µM, stronger effect = higher value
[5] = modulators of AGP1-GFP expression in yeast TOR pathway, primary screen, cell-based, multiplex flow cytometry, S. cerevisiae (AID 1887;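 active = GFP signal above the screen-wide mean plus 3 SD, that is over about 124.5% of the solvent control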;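 also: AGP1-GFP fusion strain of S. cerevisiae within a five-strain barcoded multiplex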); conditions: 3 h, at 10 µM, stronger effect = higher value
[6] = inhibitors of CD8+ T cell-vesicle binding, pilot screen, LFA-1/ICAM-1 modulator project, MLPCN validation set, flow cytometry (AID 2523;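 active = response below a set limit, under 55% cells CD8-positive and vesicle-bound, and CD8 cells' 90th-percentile brightness under 279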;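 as to vesicle binding response: mean PE anti-B7-1 fluorescence of CD8+ cells relative to row control; 100% = QL9-loaded vesicles with DMSO vehicle in the same plate row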); conditions: 2C mouse CD8+ T cells, at 7 µM, stronger effect = lower value; double positive events: measured here: CD8+/vesicle+ event percentage
[7] = molecular target: Integrin beta-1 (Homo sapiens) + Integrin alpha-4 (Homo sapiens) (UniProt P13612+P05556); experiment: inhibition of HUTS-21 binding to VLA-4, pilot screen, VLA-4 allosteric modulator project, U937 cells, HUTS-21 mAb, flow cytometry, validation set (AID 2674;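 active = inhibition above 50%, about 3 SD of the validation set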;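 also: antibody binding induced by the VLA-4 ligand LDV present at three times its Kd; 0% = LDV ligand with antibody and no compound and 100% = antibody without LDV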); conditions: HUTS-21 LIBS mAb binding, at 6.7 µM, stronger effect = higher value, binding induced by LDV ligand
Sequence of Integrin beta-1 (Homo sapiens) + Integrin alpha-4 (Homo sapiens) (P05556 whole entry, looked up): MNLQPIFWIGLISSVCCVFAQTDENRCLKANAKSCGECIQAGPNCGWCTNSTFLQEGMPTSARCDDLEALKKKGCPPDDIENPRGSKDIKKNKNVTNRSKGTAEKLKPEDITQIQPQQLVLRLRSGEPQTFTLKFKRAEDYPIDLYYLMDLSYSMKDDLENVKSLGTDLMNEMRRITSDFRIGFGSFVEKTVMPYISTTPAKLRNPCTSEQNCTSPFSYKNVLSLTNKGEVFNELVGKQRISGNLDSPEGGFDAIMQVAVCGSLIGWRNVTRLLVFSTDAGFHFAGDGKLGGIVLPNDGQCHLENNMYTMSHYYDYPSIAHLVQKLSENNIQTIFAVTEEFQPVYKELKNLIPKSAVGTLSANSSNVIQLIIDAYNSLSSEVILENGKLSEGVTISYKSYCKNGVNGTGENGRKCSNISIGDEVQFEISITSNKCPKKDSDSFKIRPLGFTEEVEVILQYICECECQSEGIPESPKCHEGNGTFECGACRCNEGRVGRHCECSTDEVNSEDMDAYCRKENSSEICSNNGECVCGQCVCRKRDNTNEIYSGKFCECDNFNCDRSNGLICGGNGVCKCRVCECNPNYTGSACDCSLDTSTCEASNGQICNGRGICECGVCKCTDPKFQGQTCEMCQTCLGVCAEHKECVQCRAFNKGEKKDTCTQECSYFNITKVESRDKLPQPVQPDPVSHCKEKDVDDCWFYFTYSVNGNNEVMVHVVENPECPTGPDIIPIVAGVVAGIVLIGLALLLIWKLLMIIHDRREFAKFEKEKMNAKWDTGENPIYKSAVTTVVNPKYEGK
Sequence of Integrin beta-1 (Homo sapiens) + Integrin alpha-4 (Homo sapiens) (P13612 whole entry, looked up): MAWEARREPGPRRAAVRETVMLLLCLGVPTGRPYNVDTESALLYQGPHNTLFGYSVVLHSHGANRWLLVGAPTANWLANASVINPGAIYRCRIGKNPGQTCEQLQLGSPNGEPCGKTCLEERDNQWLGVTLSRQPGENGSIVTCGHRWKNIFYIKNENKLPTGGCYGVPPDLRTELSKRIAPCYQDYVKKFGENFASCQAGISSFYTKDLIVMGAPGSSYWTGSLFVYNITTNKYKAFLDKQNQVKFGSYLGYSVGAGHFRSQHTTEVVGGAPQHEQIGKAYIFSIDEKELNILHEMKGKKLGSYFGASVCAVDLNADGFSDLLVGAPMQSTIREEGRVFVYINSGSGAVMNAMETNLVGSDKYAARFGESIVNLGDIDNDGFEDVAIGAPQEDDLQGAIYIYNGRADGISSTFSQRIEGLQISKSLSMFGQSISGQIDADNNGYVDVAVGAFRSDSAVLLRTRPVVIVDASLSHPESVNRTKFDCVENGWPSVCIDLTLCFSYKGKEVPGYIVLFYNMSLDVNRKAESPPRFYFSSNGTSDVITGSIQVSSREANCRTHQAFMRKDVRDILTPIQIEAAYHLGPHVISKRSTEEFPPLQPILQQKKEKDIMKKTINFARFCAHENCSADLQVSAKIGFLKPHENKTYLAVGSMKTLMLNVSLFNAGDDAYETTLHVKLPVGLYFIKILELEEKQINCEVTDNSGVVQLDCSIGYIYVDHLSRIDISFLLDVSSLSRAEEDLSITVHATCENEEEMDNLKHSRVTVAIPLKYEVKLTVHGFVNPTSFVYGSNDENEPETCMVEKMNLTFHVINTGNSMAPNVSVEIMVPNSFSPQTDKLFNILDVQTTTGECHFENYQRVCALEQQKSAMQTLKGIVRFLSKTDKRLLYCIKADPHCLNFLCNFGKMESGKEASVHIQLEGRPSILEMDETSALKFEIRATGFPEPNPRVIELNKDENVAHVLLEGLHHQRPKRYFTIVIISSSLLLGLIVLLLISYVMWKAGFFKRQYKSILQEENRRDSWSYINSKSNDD

[8] = superoxide lowering in aged yeast cells, pilot screen, validation compound set (AID 2706;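 active = superoxide response below 65% of plate, a cut near 3 SD across the whole screen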;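 also: yeast exposed to compound for one week at 30 degrees C before staining; 100% = mean of all compound wells on the same plate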); conditions: S. cerevisiae aging, superoxide DHE fluorescence; at 10 µM; stronger effect = lower value
[9] = molecular target: Beta-adrenergic receptor kinase 1 (Homo sapiens) (UniProt P25098); experiment: GRK2 binders displacing RNA aptamer, biochemical, validation, human GRK2, bead flow cytometry (AID 488806;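 active = aptamer binding inhibition above 30%, about 3 SD of noise from non-fluorescent compounds; inactive = inhibition at or below 30%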); conditions: bead-bound GRK2, FAM-aptamer displacement, at 10 µM, stronger effect = higher value
Sequence of Beta-adrenergic receptor kinase 1 (Homo sapiens) (P25098 whole entry, looked up): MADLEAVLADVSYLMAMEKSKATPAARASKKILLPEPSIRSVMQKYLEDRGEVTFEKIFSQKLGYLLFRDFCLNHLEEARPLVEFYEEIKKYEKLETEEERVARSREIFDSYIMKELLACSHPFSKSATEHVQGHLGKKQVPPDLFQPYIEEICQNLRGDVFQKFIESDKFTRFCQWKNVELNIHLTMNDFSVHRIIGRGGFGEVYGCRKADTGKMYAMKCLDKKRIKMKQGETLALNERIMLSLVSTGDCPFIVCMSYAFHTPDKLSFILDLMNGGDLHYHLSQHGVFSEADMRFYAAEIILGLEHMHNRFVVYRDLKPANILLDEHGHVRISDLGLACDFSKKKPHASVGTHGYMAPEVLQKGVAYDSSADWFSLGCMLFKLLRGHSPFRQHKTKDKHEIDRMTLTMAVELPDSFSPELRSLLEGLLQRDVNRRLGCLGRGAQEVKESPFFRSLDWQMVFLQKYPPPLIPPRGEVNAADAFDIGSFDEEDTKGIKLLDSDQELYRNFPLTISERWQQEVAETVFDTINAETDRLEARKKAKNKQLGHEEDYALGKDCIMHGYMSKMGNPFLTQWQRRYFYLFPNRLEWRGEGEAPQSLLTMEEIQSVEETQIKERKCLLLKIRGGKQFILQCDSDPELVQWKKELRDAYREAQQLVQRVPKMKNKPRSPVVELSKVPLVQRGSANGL

[10] = molecular target: Beta-2 adrenergic receptor (Homo sapiens) (UniProt P07550); experiment: beta2AR agonists driving receptor internalization, pilot screen, cell-based, FAP fluorogen, flow cytometry, validation set (AID 504459;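 active = percent response above 42, roughly 3 SD of non-fluorescent test compounds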;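 also: agonist-driven loss of surface beta2AR via internalization measured by FAP dye flow cytometry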); conditions: Am2.2-beta2AR cells, FAP surface receptor flow cytometry; at 10 µM; stronger effect = higher value
Sequence of Beta-2 adrenergic receptor (Homo sapiens) (P07550 whole entry, looked up, the tested form may be a part): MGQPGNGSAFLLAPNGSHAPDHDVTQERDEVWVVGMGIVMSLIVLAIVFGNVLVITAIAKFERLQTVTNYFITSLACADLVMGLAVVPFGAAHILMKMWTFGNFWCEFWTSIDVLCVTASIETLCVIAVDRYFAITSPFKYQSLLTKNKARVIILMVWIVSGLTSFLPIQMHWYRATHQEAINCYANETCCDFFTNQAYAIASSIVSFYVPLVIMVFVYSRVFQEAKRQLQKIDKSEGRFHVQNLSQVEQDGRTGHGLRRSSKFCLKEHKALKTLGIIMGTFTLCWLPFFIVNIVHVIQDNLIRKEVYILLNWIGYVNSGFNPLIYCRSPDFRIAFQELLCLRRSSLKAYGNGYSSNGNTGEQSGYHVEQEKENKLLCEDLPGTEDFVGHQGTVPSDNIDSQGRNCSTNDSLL

[11] = molecular target: AP-2 complex subunit beta (Homo sapiens) (UniProt P63010); experiment: inhibitors of arrestin peptide binding to AP2, pilot screen, biochemical, validation set, GST-AP2 beads, flow cytometry (AID 504541); conditions: FITC arrestin peptide, at 10 µM, stronger effect = higher value, AP2 beta2 appendage fragment, R879A mutant;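 also: AP2 carries R879A mutation and is captured from E. coli lysate; bead-bound FITC arrestin peptide fluorescence measuring arrestin peptide binding to AP2; 0% = DMSO wells and 100% = excess unlabeled arrestin peptide control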
Sequence of AP-2 complex subunit beta (Homo sapiens) (P63010 whole entry, looked up, the tested form may be a part, one chain of several): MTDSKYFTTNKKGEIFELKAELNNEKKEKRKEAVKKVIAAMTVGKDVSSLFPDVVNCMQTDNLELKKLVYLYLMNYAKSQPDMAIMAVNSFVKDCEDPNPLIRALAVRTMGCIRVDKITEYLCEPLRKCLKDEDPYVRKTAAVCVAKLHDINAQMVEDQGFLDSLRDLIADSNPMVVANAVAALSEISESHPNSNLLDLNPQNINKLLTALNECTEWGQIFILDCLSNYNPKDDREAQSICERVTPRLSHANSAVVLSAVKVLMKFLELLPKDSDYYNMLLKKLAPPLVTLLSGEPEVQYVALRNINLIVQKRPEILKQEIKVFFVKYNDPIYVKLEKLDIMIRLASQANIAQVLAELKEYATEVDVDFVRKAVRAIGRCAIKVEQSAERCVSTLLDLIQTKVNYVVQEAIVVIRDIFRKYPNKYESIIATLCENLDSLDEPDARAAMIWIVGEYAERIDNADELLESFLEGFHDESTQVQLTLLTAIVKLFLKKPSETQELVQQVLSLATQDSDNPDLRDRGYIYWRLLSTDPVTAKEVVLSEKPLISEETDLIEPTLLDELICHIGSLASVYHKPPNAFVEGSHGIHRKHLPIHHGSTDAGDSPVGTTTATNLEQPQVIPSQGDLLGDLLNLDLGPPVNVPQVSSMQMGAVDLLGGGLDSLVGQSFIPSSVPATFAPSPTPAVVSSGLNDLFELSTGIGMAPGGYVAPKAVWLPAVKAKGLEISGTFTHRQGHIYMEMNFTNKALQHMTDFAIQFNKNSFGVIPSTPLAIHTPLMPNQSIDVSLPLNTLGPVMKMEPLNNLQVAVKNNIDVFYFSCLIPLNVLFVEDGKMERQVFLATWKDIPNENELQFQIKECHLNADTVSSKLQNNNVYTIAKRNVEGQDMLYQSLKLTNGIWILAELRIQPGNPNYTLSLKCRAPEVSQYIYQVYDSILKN

[12] = yeast V-ATPase proton transport modulators, S. cerevisiae, pHLuorin, HTS validation (AID 504600; in the data active = response above about 15%;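 also: plate controls were DMSO for no effect and reference compound for full effect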); conditions: S. cerevisiae pHLuorin cytosolic pH, at 10 µM, stronger effect = higher value
[13] = test system: anti-desmoglein-3 scFv antibody binding to human DSG3; experiment: inhibitors of anti-DSG3 scFv binding to DSG3, pilot screen, biochemical, validation compound set, bead-based, flow cytometry (AID 588368;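 active = binding below the plate cutoff, the plate median minus 3 SD, with a reading above zero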;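 also: signal is the median channel fluorescence of bead-bound GFP antibody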); conditions: Protein G beads, DSG3-Fc, scFv-GFP binding, at 10 µM, stronger effect = lower value
[14] = inhibitors of fungal efflux pumps CDR1, CDR2, MDR1, pilot screen, validation compound set, multiplex, phenotypic (AID 588506;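 active = efflux inhibition above 0.42, the validation set average plus 4 SD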;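 also: Nile Red retained in cells so higher fluorescence means more efflux inhibition; 0 = negative control wells and 1 = enniatin B 25 µM full block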); conditions: S. cerevisiae pump-expressing triplex, Nile Red efflux flow cytometry; at 10 µM; stronger effect = higher value; the pumps come from Candida albicans
[15] = molecular target: ATP-binding cassette sub-family B member 6 (Homo sapiens) (UniProt Q9NP58); experiment: ABCB6 transporter inhibitors, pilot screen, K562-ABCB6 cells, flow cytometry, validation set (AID 588550;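 active = inhibition above the screen-wide mean plus 3 SD, about 51%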;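 also: 0% = DMSO wells and 100% = benzethonium chloride 70 µM positive control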); conditions: K562-ABCB6 porphyrin accumulation, 1 h, at 10 µM, stronger effect = higher value
Sequence of ATP-binding cassette sub-family B member 6 (Homo sapiens) (Q9NP58 whole entry, looked up): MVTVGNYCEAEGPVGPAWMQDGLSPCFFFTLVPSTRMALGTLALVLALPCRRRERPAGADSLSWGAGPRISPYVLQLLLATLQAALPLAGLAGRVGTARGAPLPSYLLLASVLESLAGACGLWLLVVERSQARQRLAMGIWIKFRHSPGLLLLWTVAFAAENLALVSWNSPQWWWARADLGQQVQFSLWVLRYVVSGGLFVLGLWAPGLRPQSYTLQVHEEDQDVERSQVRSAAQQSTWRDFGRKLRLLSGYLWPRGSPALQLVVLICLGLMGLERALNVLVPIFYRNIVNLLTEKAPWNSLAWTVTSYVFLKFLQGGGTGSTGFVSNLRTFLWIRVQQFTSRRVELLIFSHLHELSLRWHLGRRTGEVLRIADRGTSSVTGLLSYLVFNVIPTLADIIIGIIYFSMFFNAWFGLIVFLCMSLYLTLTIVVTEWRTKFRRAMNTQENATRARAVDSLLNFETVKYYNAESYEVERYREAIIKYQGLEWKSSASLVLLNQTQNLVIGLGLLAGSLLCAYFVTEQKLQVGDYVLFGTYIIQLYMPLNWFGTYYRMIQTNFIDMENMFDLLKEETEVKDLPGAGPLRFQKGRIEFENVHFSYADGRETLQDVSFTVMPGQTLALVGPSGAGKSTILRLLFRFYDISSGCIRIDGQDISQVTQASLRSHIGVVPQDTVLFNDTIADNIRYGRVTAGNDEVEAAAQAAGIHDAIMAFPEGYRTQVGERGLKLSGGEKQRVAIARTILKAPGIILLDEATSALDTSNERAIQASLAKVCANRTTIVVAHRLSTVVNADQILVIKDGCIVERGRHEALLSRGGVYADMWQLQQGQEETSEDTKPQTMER

[16] = promoters of myeloid differentiation in arrested cells, primary screen, cell-based, GFP/MAC1 double positive, flow cytometry, validation set (AID 588685;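 active = differentiation response of at least 50%, scaled between solvent and reference control, from cells with both markers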;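 also: compound exposure lasts four days before antibody staining and flow analysis; 0% = DMSO wells and 100% = 5 µM fulvestrant positive control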); conditions: ER-HoxA9 marrow cells, stronger effect = higher value, normalized: vehicle 0, fulvestrant 100

CC(C[N+](C)(C)C)OC(N)=O (stereo not given)
66.5%: double positive events [6]
inactive: percent of DMSO control GFP [1] 100% | GFP response vs DMSO [2] 98.6% | percent response of DMSO control [3] 89.9% | GFP response vs DMSO [4] 104% | GFP response, % of DMSO [5] 110% | vesicle binding response [6] 164% | inhibition [7] 11.7% | superoxide response (% of plate) [8] 96.5% | aptamer binding inhibition [9] 2% | response [10] -16.4% | inhibition [11] -15.8% | response [12] 0.77% | binding (% of control) [13] 103% | efflux inhibition (fraction of control) [14] 0.08 | inhibition [15] 12% | differentiation response [16] 0%

O=c1[nH]cnc2[nH]ncc12
55.6%: double positive events [6]
inactive: percent of DMSO control GFP [1] 103% | GFP response vs DMSO [2] 103% | percent response of DMSO control [3] 96.5% | GFP response vs DMSO [4] 90.4% | GFP response, % of DMSO [5] 95% | vesicle binding response [6] 154% | inhibition [7] 15% | superoxide response (% of plate) [8] 98% | aptamer binding inhibition [9] 0% | response [10] -2.08% | inhibition [11] 2.53% | response [12] -1.12% | binding (% of control) [13] 103% | efflux inhibition (fraction of control) [14] 0.005 | inhibition [15] -64% | differentiation response [16] 7.13%

CCCn1c(=O)c2[nH]c(C3CCCC3)nc2n(CCC)c1=O
62.8%: double positive events [6]
inactive: percent of DMSO control GFP [1] 92.6% | GFP response vs DMSO [2] 137% | percent response of DMSO control [3] 102% | GFP response vs DMSO [4] 82.5% | GFP response, % of DMSO [5] 88.7% | vesicle binding response [6] 193% | inhibition [7] 0.64% | superoxide response (% of plate) [8] 93.3% | aptamer binding inhibition [9] 4% | response [10] -5.24% | inhibition [11] -0.16% | response [12] -6.35% | binding (% of control) [13] 102% | efflux inhibition (fraction of control) [14] -0.13 | inhibition [15] 7% | differentiation response [16] 2.46%

O=C(c1ccco1)N1CCCN(Cc2nc(-c3ccc4c(c3)OCO4)no2)CC1
inactive: percent of DMSO control GFP [1] 104% | GFP response vs DMSO [2] 103% | percent response of DMSO control [3] 106% | GFP response vs DMSO [4] 98.6% | GFP response, % of DMSO [5] 102% | vesicle binding response [6] 310% | inhibition [7] -0.45% | superoxide response (% of plate) [8] 102% | aptamer binding inhibition [9] 2% | response [10] -9.4% | inhibition [11] 7.41% | response [12] -0.63% | binding (% of control) [13] 94.7% | efflux inhibition (fraction of control) [14] 0.02 | inhibition [15] 10% | differentiation response [16] -11.5%
62.2%: double positive events [6]

CC(=O)C1=C(O)C(=O)N(CC(=O)O)C1c1ccccc1Cl (stereo not given)
54.3%: double positive events [6]
inactive: percent of DMSO control GFP [1] 93.5% | GFP response vs DMSO [2] 136% | percent response of DMSO control [3] 88.6% | GFP response vs DMSO [4] 82.5% | GFP response, % of DMSO [5] 90.3% | vesicle binding response [6] 175% | inhibition [7] 10.3% | superoxide response (% of plate) [8] 106% | aptamer binding inhibition [9] 4% | response [10] -4% | inhibition [11] 1.11% | response [12] 0% | binding (% of control) [13] 100% | efflux inhibition (fraction of control) [14] -0.2 | inhibition [15] 13% | differentiation response [16] -4.91%

O=C(NCc1ccc(N2CCCC2=O)cc1)c1ccc(F)cc1
inactive: percent of DMSO control GFP [1] 103% | GFP response vs DMSO [2] 106% | percent response of DMSO control [3] 100% | GFP response vs DMSO [4] 99.5% | GFP response, % of DMSO [5] 116% | vesicle binding response [6] 211% | inhibition [7] 17.6% | superoxide response (% of plate) [8] 101% | aptamer binding inhibition [9] 3% | response [10] -6.33% | inhibition [11] 6.32% | response [12] -1.49% | binding (% of control) [13] 107% | efflux inhibition (fraction of control) [14] -0.04 | inhibition [15] 2% | differentiation response [16] 1.91%
62.5%: double positive events [6]

CC(C)CC1c2[nH]c3ccccc3c2CCN1C(=O)CCC(=O)N(C)C (stereo not given)
80.7%: double positive events [6]
inactive: percent of DMSO control GFP [1] 90.9% | GFP response vs DMSO [2] 117% | percent response of DMSO control [3] 107% | GFP response vs DMSO [4] 79.2% | GFP response, % of DMSO [5] 93.1% | vesicle binding response [6] 264% | inhibition [7] 3.55% | superoxide response (% of plate) [8] 104% | aptamer binding inhibition [9] 4% | response [10] 6.34% | inhibition [11] -2.59% | response [12] -2.43% | binding (% of control) [13] 104% | efflux inhibition (fraction of control) [14] -0.31 | inhibition [15] 12% | differentiation response [16] -6.55%

COc1ccc2[nH]c3c(=O)n(/N=C/[C@H]4C(C)C=C(C)CC4C)c(=O)[nH]c3c2c1 (stereo not given in full)
57.4%: double positive events [6]
inactive: percent of DMSO control GFP [1] 99.9% | GFP response vs DMSO [2] 109% | percent response of DMSO control [3] 92% | GFP response vs DMSO [4] 107% | GFP response, % of DMSO [5] 102% | vesicle binding response [6] 6260% | inhibition [7] 6.4% | superoxide response (% of plate) [8] 95.3% | aptamer binding inhibition [9] 3% | response [10] 5.28% | inhibition [11] 32.4% | response [12] -6.18% | binding (% of control) [13] 98.7% | efflux inhibition (fraction of control) [14] 0.22 | inhibition [15] 1% | differentiation response [16] -28%

CCc1cc2c(=O)c(-c3ccc4c(c3)OCCO4)coc2c(CN2CCCCC2C)c1O (stereo not given)
inactive: percent of DMSO control GFP [1] 103% | GFP response vs DMSO [2] 98.6% | percent response of DMSO control [3] 91.8% | GFP response vs DMSO [4] 103% | GFP response, % of DMSO [5] 109% | vesicle binding response [6] 177% | inhibition [7] 14.2% | superoxide response (% of plate) [8] 65.8% | aptamer binding inhibition [9] 2% | response [10] -18.8% | inhibition [11] 9.88% | response [12] 3.99% | binding (% of control) [13] 112% | efflux inhibition (fraction of control) [14] -0.04 | inhibition [15] -2% | differentiation response [16] 15.7%
63.4%: double positive events [6]

Cc1ccccc1C(=O)NCC(=O)O
inactive: percent of DMSO control GFP [1] 103% | GFP response vs DMSO [2] 107% | percent response of DMSO control [3] 103% | GFP response vs DMSO [4] 93.7% | GFP response, % of DMSO [5] 105% | vesicle binding response [6] 130% | inhibition [7] 0.25% | superoxide response (% of plate) [8] 102% | aptamer binding inhibition [9] 5% | response [10] 2.69% | inhibition [11] -5.73% | binding (% of control) [13] 103% | efflux inhibition (fraction of control) [14] 0.31 | inhibition [15] -7% | differentiation response [16] -13.3%
active: response [12] 109%
61.4%: double positive events [6]
